Shown are actives, neighbours in structure and some others; about 19% of the full set was active somewhere.
HT1080 IDH1KD tx: HT-1080 IDH1 knockdown cell toxicity (counter line); HT-1080 IDH1 knockdown viability, ATP luminescence, 48 h; 2% of 360,000 active; AID 686971; Potency, µM (top dose mostly 46.1 µM), hits mostly cytotoxic
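Luminescent ATP read-out (CellTiter-Glo, 10 min at room temperature) after 48 h compound exposure at 37 °C gave viability of IDH1-knockdown HT-1080 cells. Activity was normalised to DMSO and cell-free wells, then fitted as concentration-response curves.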
HT1080-NT tox: kills 2HG-producing HT-1080-NT fibrosarcoma cells. HT-1080-NT fibrosarcoma viability, CellTiter-Glo ATP luminescence, 48 h. Potency, µM (titrated, usually from 46.1 µM), most hits filed as cytotoxic. 1.6% of 360,000 active. AID 686970;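 also: NT is the 2HG producing partner of a matched IDH1 knockdown line; nearly all actives have a fitted effect of over 55% in size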
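Viability of the 2HG-overproducing fibrosarcoma line after 48 hours of compound exposure at 37 degrees C was determined by luminescence with CellTiter-Glo, and concentration-effect curves were then fitted and categorized.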
KB-V1 MDR tox: KB-V1 MDR subline cytotoxicity | KB-V1 MDR cells viability, CellTiter-Glo, 72 h | Potency, µM (top dose mostly 46.1 µM), most hits filed as cytotoxic | 3.4% of 400,000 active | AID 1347076; also: nearly all actives have a fitted effect of over 60% in size
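Drug-selected KB-V1 cells, grown in DMEM lacking phenol red with 10% FBS, receive compound titrations; after three days at 37 degrees C, surviving cell ATP is quantified by CellTiter-Glo luminescence and responses normalized and curve-fitted.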
KB-3-1 cytotox: KB-3-1 parental cell cytotoxicity; AID 1347075; KB-3-1 viability, CellTiter-Glo ATP luminescence, 72 h; 1.4% of 400,000 active; Potency, µM (series often up to 46.1 µM), actives largely listed as cytotoxic; also: nearly all actives have a fitted effect of over 60% in size
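KB-3-1 cells, DMEM (no phenol red) + 10% FBS; compound by pin transfer, 72 h, 37 °C. Readout: CellTiter-Glo luminescence after 10 min. Data normalized, curve-fitted.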
DT40 TDP1 CPT: growth inhibition of DT40 Tdp1-/-;hTDP1 cells with camptothecin (screen for TDP1 inhibitors) | Potency, µM (series often up to 46.2 µM), most hits filed as inhibitors | 12% of 420,000 active | chicken DT40 Tdp1-/-;hTDP1 cells + 20 nM CPT, ATP luminescence, 48 h; also: nearly all actives have a fitted effect of over 55% in size
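Chicken DT40 Tdp1-/- cells stably complemented with human TDP1 were seeded at 400 cells/well in medium containing 20 nM camptothecin, exposed to pin-transferred compounds, and grown at 37 °C for at least 48 hr. Viability was read as ATP luminescence.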
TDP1 cell noCPT: qHTS for Inhibitors of human tyrosyl-DNA phosphodiesterase 1 (TDP1): qHTS in cells in absence of CPT. DT40 Tdp1-/- hTDP1 cells, no CPT, ATP luminescence, 48 h. Potency, µM (highest dose often 46.2 µM), most hits filed as inhibitors. 15% of 420,000 active. AID 686978, 2013; also: nearly all actives have a fitted effect of over 55% in size
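Growth kinetics read by CellTiter-Glo luminescence after ≥48 hr at 37 °C. Cells: DT40 Tdp1-/- stably carrying human TDP1, 400 per well, compound exposure in the absence of CPT (DMSO vehicle).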
Each line names hits and unclear results; the compound was inactive in the other large screens; ! = not confirmed by another sample. Calls follow the shape of the dose curve; as a rule, active = well fitted curve in the direction sought with a large enough effect; inconclusive = small, poorly fitted or top-dose-only effect, or another doubt; inactive = no such curve, though single readings can be large; an effect the other way counts as inactive or inconclusive.

Cc1ccc(Cl)c2sc(NC(=O)c3ccc(S(=O)(=O)N4CCCC4)cc3)nc12	DT40 TDP1 CPT inconclusive, TDP1 cell noCPT inconclusive (no result: HT1080 IDH1KD tx, HT1080-NT tox)
CCc1ccc2nc(N3CCC(C(=O)N4CCC5(CC4)OCCO5)CC3)sc2c1	HT1080-NT tox inconclusive, KB-3-1 cytotox inconclusive, DT40 TDP1 CPT 11.6µM, TDP1 cell noCPT 16.4µM
C=CCN1CC[C@]23CCCC[C@H]2[C@H]1Cc1ccc(O)cc13	TDP1 cell noCPT inconclusive (no result: HT1080 IDH1KD tx, HT1080-NT tox, KB-V1 MDR tox, KB-3-1 cytotox)
CCN(CC)P(=O)(Nc1ccc([N+](=O)[O-])cc1)c1c(C)nn(CCC#N)c1NC(=O)c1ccc(Cl)cc1Cl (stereo not given)	DT40 TDP1 CPT 18µM, TDP1 cell noCPT 23µM
CC(C)(C)NC[C@H](O)c1ccc(O)cc1Cl	none (no result: HT1080 IDH1KD tx, HT1080-NT tox, KB-V1 MDR tox, KB-3-1 cytotox)
CC(C)COC(=O)c1ccccc1C(=O)OCC(C)C	DT40 TDP1 CPT inconclusive, TDP1 cell noCPT inconclusive
S=P(N1CCCCCC1)(N1CC1)N1CC1	DT40 TDP1 CPT 3.26µM, TDP1 cell noCPT 4.11µM
Cc1ccc2nc(N3CCC(C(=O)N4CCC5(CC4)OCCO5)CC3)sc2c1	KB-V1 MDR tox inconclusive, DT40 TDP1 CPT inconclusive, TDP1 cell noCPT inconclusive
Cc1cc(C(=O)Nc2ccc(S(=O)(=O)N3CCCC3)cc2)cs1	HT1080 IDH1KD tx inconclusive, HT1080-NT tox inconclusive, KB-V1 MDR tox inconclusive, DT40 TDP1 CPT inconclusive, TDP1 cell noCPT inconclusive
C(#CCN1CCOCC1)COC/C=C/c1ccccc1	KB-V1 MDR tox 20.6µM
O=S(=O)(c1ccc2c(c1)OCCO2)N1CCC(c2nc3ccc(Cl)cc3[nH]2)CC1	HT1080 IDH1KD tx 14.1µM, HT1080-NT tox 11.2µM, KB-V1 MDR tox 2.91µM, DT40 TDP1 CPT 8.2µM, TDP1 cell noCPT 11.6µM
C=CCSc1nc2c(c(-c3ccsc3)c1C#N)CN(C)CC2	DT40 TDP1 CPT inconclusive, TDP1 cell noCPT 18.4µM
N#CC(C#N)=Cc1cccnc1	DT40 TDP1 CPT 9.2µM, TDP1 cell noCPT 9.2µM
CC(C)c1cc(Br)c(NC(=O)Nc2cccnc2)c(Br)c1	none
C[CH2][Hg][S]c1ccccc1C(=O)O	HT1080 IDH1KD tx 3.3µM, HT1080-NT tox 2.3µM, KB-V1 MDR tox 21µM, KB-3-1 cytotox 5.2µM, DT40 TDP1 CPT 0.41µM, TDP1 cell noCPT 0.58µM
Cc1ccc(C(=O)Nc2ccncc2)cc1S(=O)(=O)N1CCCCC1	KB-V1 MDR tox 15µM, KB-3-1 cytotox inconclusive, DT40 TDP1 CPT 23µM, TDP1 cell noCPT 18µM
C=CCc1c(C)nc(C)nc1N/N=C/c1ccc(N(C)C)cc1	KB-3-1 cytotox inconclusive, DT40 TDP1 CPT 4.61µM, TDP1 cell noCPT 20.6µM
CCN(CC)C(=O)c1ccc(NC(=O)c2cccc(F)c2)cc1	KB-V1 MDR tox 21µM, DT40 TDP1 CPT inconclusive
COC(=O)C1(C(=O)OC)C[C@H](c2ccc(OC)cc2)N(Cc2ccccc2OC)[C@@H]1c1cccs1	KB-V1 MDR tox inconclusive, KB-3-1 cytotox inconclusive, DT40 TDP1 CPT 16µM, TDP1 cell noCPT 21µM
COC(=O)CCC(=O)Nc1sc(Cc2ccccc2)c(C)c1C(N)=O	DT40 TDP1 CPT 11.6µM, TDP1 cell noCPT 23.1µM
S=P(N1CCOCC1)(N1CC1)N1CC1	DT40 TDP1 CPT 5.17µM, TDP1 cell noCPT 6.51µM
O=C(C1CCN(c2nc3ccc(Br)cc3s2)CC1)N1CCC2(CC1)OCCO2	DT40 TDP1 CPT 11.6µM, TDP1 cell noCPT 11.6µM
CC(C)(C)P(=O)(N1CCOCC1)N1CCOCC1	KB-V1 MDR tox inconclusive
O=C(Nc1ccccc1)N1CC[C@@]2(CCCNC2)C1	none (no result: HT1080 IDH1KD tx, HT1080-NT tox, KB-V1 MDR tox, KB-3-1 cytotox)
CCC(=O)O[C@H]1[C@@H](N2CCCCC2)C[C@H]2[C@@H]3CC[C@H]4C[C@H](OC(C)=O)[C@@H](N5CCCCC5)C[C@]4(C)[C@H]3CC[C@@]21C	DT40 TDP1 CPT 7.5µM, TDP1 cell noCPT 6.68µM (no result: HT1080 IDH1KD tx, HT1080-NT tox, KB-V1 MDR tox, KB-3-1 cytotox)
C/C=C1\NC(=O)[C@H](C)NC(=O)[C@@H](NC(=O)[C@H](Cc2ccc(O)cc2)NC(=O)[C@@H](NC(=O)/C(C)=C/C)C(C)C)[C@@H](C)OC(=O)[C@H](CCCc2ccc(O)cc2)NC(=O)[C@@H](CCC(=O)O)NC1=O	none
O=P(N1CCCCCC1)(N1CCCCCC1)N1CC1	DT40 TDP1 CPT inconclusive (no result: KB-V1 MDR tox, KB-3-1 cytotox)
CCOc1ccc2nc(N3CCC(C(=O)N4CCC5(CC4)OCCO5)CC3)sc2c1	KB-V1 MDR tox 2.91µM, KB-3-1 cytotox inconclusive, DT40 TDP1 CPT inconclusive, TDP1 cell noCPT inconclusive
Cc1cccc(N=C2c3cc([N+](=O)[O-])ccc3-c3c2cc([N+](=O)[O-])cc3[N+](=O)[O-])c1	KB-V1 MDR tox inconclusive, KB-3-1 cytotox 14.6µM, DT40 TDP1 CPT 8.2µM, TDP1 cell noCPT 18.4µM
